Experimental data from ChEMBL document CHEMBL3433997, “St. Jude Leishmania screening dataset” (2016).

Experiments:
Type in all cases: functional
[1] = target: Solute carrier family 2, facilitated glucose transporter member 1 (Homo sapiens) (UniProt P11166); test: ST_JUDE_LEISH: Cytotoxicity at 2uM final concentration against transgenic Leishmania Mexicana promastigotes LmGLUT1 that are glucose transport deficient and complemented with the human glucose transporter GLUT1. Activity is measured by DNA content using SYBR green in vitro
[2] = target: Hexose transporter 1 (Plasmodium falciparum) (UniProt O97467); test: ST_JUDE_LEISH: Cytotoxicity at 2uM final concentration against transgenic Leishmania Mexicana promastigotes LmPfHT that are glucose transport deficient and complemented with the Plasmodium falciparum hexose transporter. Activity is measured by DNA content using SYBR green in vitro
[3] = target: Glucose transporter (Leishmania mexicana) (UniProt O61059); test: ST_JUDE_LEISH: Cytotoxicity at 2uM final concentration against transgenic Leishmania Mexicana promastigotes LmGT2 that are glucose transport deficient and complemented with the L. Mexicana glucose transporter 2. Activity is measured by DNA content using SYBR green in vitro

Solute carrier family 2, facilitated glucose transporter member 1 (Homo sapiens), sequence (P11166 whole entry): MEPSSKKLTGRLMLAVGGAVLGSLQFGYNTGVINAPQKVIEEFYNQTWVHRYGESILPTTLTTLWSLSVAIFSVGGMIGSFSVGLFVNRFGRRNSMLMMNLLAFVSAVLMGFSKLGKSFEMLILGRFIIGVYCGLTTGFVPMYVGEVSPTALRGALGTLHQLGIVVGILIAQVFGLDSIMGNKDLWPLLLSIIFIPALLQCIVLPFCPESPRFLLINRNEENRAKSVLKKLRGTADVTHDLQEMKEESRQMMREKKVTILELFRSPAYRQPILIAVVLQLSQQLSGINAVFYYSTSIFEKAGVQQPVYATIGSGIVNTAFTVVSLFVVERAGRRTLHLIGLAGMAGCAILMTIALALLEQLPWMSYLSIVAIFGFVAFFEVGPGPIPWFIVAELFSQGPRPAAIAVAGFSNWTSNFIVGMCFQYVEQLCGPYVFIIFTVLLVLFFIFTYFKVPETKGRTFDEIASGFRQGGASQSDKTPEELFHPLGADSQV

Compound	inhibition [1] [%]	inhibition [2] [%]	inhibition [3] [%]
O=C(Nc1cccc(-c2cccc(-c3nc4cc(F)ccc4[nH]3)c2)c1)c1c[nH]cn1	-0.8	-0.5	-1.75
Cc1ccc(NC(=O)NC2CCN(CCC(NC(=O)Cc3ccccc3)c3ccc(Cl)c(Cl)c3)CC2)cc1 (stereo unspecified)	-2.11	-2.83	-3.14
Cc1cc(CN2CCC(N3CC(c4ccccc4)(c4ccccc4)OC3=O)C2)ccc1O (stereo unspecified)	4.14	3.7	8.06
CC(=O)Oc1ccc(C(=O)Oc2ccccc2C#CC#N)cc1OC(C)=O	-2.02	0.93	-1.3
Cc1nnc2c(NC(=O)NC3CCCC3)cc3ccc(-c4cccc(CN(C)C)c4)cc3n12	2.19	2.6	0.64
COc1cc(C=NNc2cc(C)nc3c(OC)cccc23)cc(OC)c1OC	7.21	3.3	3.68
COc1cccc(Nc2nccc(NCC(O)c3ccc(C(F)(F)F)cc3)n2)c1 (stereo unspecified)	7.45	8.55	2.75
CC(=O)N1CCC(C(=O)Nc2ccc(-c3cccc(-c4nc5cc(C(F)(F)F)ccc5[nH]4)c3)cc2)CC1	0.57	3.33	1.24
CCCCC(CCCC)CN1C(=O)C(c2ccccc2)(c2ccccc2)N=C1N	1.9	1.66	0.77
O=C(N[C@@H](Cc1ccccc1)C(=O)NCc1cccc(C(F)(F)F)c1)c1ccc(O)c(-c2ccc(Cl)c(Cl)c2)c1	3.7	0.97	-2.02
COc1ccc2nccc([C@@H](O)CN3CCC(NCc4cc5cccc(O)c5[nH]4)CC3)c2c1	1.85	2.02	3.77
Cc1cc(N2CCCC2)nc(NC(=N)Nc2cccc(C(F)(F)F)c2)n1	6.6	7.28	2.22
CN1CCC(NCc2ccc(-c3ccc(Cl)cc3)cc2)CC1	5.65	8.78	4.44
Cc1cc(N[C@@H](CC(C)C)C(=O)Nc2ccccc2)nc(NCC2CCCCC2)n1	10.2	9.8	5.12
CCCCCCCCCn1c(NCc2cc(Cl)ccc2O)nc2ccccc21	2.6	1.33	0.42
FC(F)(F)c1ccc2[nH]c(-c3ccc(-c4cccc(CNCCc5ccncc5)c4)s3)nc2c1	0.52	1.67	5.33

Compound	inhibition [1] [%]	inhibition [2] [%]	inhibition [3] [%]
CCCc1cc(Cc2cnc(N)nc2N)c2cccnc2c1OC	6.44	4.01	4.33
CCn1nc(C(=O)NC2CCOc3ccccc32)c2ccccc2c1=O (stereo unspecified)	-1.12	-0.92	-3.49
Cc1cc(C(F)(F)F)n2nc(C3CCN(Cc4cc(C)c(O)c(C)c4)C3)cc2n1 (stereo unspecified)	4.53	3.54	-0.59
COc1ccc(Cl)cc1NC(=O)Nc1cc(C)nc2ccccc12	7.32	12.8	2.81
O=C(Cc1cccc(Cl)c1)Nc1cccc(-c2c[nH]c3nc(Nc4cccc(O)c4)ncc23)c1	0.33	0.22	-0.68
COc1c(C2CCN(CCCCNC(=O)c3ccc(-c4ccc(Cl)cc4)c(OCC(N)=O)c3)CC2)ccc2c1CCCC2	4.52	3.3	5.11
Cc1ccc(C(C)C)c(Oc2cnc(NC(CO)c3ccccc3)nc2N)c1 (stereo unspecified)	9.07	8.83	8.45
CC(C)c1ccc(CN2CCC(NC(=O)c3ccc(-c4cccc(Cl)c4)s3)CC2)cc1	5.24	4.2	7.5
CN1CCC(NCc2cccc(-c3nn(C)c4nc(NC5CCCC5)ncc34)c2)CC1	2.78	1.84	3.81
O=C(Nc1ccccc1)N(Cc1cccc(-c2cccc(CNCCc3ccccc3)c2)c1)C1CCN(Cc2ccccc2)CC1	7.12	2.49	4.94
CN1CCN(CCCN(Cc2ccc(-c3ccc(CNCc4ccc5c(c4)OCO5)cc3)cc2)C(=O)Nc2ccccc2)CC1	11.6	13.7	11
CC(=O)c1cccc(NC(=O)N2CCCN(CCCCCNC(=O)/C=C/c3ccc(Cl)c(Cl)c3)CC2)c1	-1.7	-0.03	-0.6
CCCc1cc(Cc2cnc(N)nc2N)ccc1OCCCCCC(=O)OCC	1.31	-1.27	-2.01
CC(C)COc1ccc(Cl)cc1Cc1ccc(-c2nc3cc(N4CCN(C)CC4)ccc3[nH]2)o1	4.56	1.63	2.01
CC(O)C1CCCCN1C(=O)c1cccc(-c2ccc(-c3nc4cc(C(F)(F)F)ccc4[nH]3)cc2)c1 (stereo unspecified)	0.8	0.3	1
CCNc1cc(C(=O)N[C@@H](Cc2ccccc2)[C@H](O)CNC2(CC)CCCCC2)cc(N2CCCCS2(=O)=O)c1	-0.15	0.61	-2.89
